Assay outcomes: PubChem, several laboratories
A selection: hits, their analogues and other compounds. The true share with any hit is near 3.2%.
MEKK3 PB1 HTS – modulators (inhibitors or enhancers) of MEK5 binding to human MEKK3 PB1 domain; actives 1.4% (n = 290,000); AID 1529; binding response (% of control), % at 10 µM; Q99759; bead-based flow cytometry, Alexa488-MEK5 binding to MEKK3; actives lie on both sides; 0 = blocked by unlabeled MEK5, 100 = vehicle;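 active = binding response more than 3 SD above or below the average of its plate-row segment, actives on both sides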;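 note: Alexa488 bead fluorescence after subtracting the streptavidin-only scavenger bead signal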
MEKK2mut PB1 HTS – signal of MEK5 binding to mutant human MEKK2 PB1 domain | bead flow cytometry, Alexa488-MEK5 binding to MEKK2 mutant | percent response, % at 10 µM | actives 0.35% (n = 290,000); in the data active = percent response above about 24%, passing the limit was not always enough
SKN-1 block – C. elegans SKN-1 inhibition | C. elegans VP596 Pgst-4::GFP/RFP ratio, acrylamide-induced, 24 h | inhibition, % at 21.8 µM | actives 0.49% (n = 360,000) | AID 624304;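 active = interference check ratio from 0.5 to 1.5 plus GFP to RFP signal ratio inhibition reaching or exceeding a fixed threshold, cut at about 30% in these data, passing the limit was not always enough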
MEKK2wt PB1 HTS – raises or lowers MEK5 binding to wildtype human MEKK2 PB1 domain. Q9Y2U5. bead flow cytometry, Alexa488-MEK5 binding to MEKK2 WT; actives lie on both sides. binding response (% of control), % at 10 µM. actives 1.1% (n = 290,000). AID 1531; in the data active = binding response below about 67% or above about 130%
CendR NRP1 mod – alters CendR peptide binding to human NRP-1; O14786; FAM-RPARPAR peptide binding to NRP-1, fluorescence polarization; inhibition, % at 25 µM; actives 0.85% (n = 360,000);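 active = inhibition or corrected inhibition above about 18%, plus a signal ratio from 0.5 to 1.5, limit read from the data, passing the limit was not always enough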
Target sequence (O14786 whole entry, looked up): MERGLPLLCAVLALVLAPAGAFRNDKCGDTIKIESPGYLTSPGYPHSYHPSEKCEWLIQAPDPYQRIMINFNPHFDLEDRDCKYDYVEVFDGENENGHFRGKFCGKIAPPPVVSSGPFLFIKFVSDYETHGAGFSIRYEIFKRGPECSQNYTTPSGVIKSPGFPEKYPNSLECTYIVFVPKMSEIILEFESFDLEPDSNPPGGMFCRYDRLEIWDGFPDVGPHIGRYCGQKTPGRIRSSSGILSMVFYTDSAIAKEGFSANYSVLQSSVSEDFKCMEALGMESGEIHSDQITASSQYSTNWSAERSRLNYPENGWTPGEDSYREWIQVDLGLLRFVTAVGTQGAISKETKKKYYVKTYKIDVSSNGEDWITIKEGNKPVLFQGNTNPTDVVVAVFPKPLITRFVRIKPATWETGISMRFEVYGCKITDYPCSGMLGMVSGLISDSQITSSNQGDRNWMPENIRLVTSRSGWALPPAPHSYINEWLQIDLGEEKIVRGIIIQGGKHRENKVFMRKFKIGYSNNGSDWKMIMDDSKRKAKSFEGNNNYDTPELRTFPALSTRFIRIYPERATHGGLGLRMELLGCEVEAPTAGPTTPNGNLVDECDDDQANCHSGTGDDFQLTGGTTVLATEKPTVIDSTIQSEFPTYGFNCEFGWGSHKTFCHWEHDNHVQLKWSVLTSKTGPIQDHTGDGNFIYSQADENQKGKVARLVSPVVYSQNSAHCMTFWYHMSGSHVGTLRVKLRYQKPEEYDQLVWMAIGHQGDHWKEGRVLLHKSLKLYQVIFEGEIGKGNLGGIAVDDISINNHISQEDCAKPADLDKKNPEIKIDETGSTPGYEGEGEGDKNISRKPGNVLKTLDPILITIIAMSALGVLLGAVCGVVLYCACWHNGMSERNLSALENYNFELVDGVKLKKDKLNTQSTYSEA
MEKK2wt confirm – raises or lowers MEK5 binding to wildtype human MEKK2, retest | shares compounds with MEKK3 PB1 HTS | bead flow cytometry, Alexa488-MEK5 binding to MEKK2 WT; actives lie on both sides | binding response (% of control), % at 10 µM | actives 2.4% (n = 5,900) | AID 1892; in the data active = binding response below about 16% or above about 210%; inactive = in between
MEKK2mut confirm – signal of MEK5 binding to mutant human MEKK2, retest; shares compounds with MEKK3 PB1 HTS; bead flow cytometry, Alexa488-MEK5 binding to MEKK2 mutant; percent response, % at 10 µM; actives 2% (n = 5,900); in the data active = percent response mostly above about 71%, no sharp cut-off; inactive = mostly below about 38%;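 note: higher means compound restores mutant binding toward wildtype level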
MEKK3-MEK5 inh – MEKK3-MEK5 PB1 inhibition, single concentration confirmation; shares compounds with MEKK3 PB1 HTS; bead flow cytometry, Alexa488-MEK5 binding to MEKK3; hits give low values; binding response (% of control), % at 10 µM; actives 1.8% (n = 5,900);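 active = binding response below 72% of control, or above a set upper limit, though filed actives all read lower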;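 note: 100% = DMSO only wells and 0% = binding blocked by excess unlabeled MEK5; lower values mean stronger disruption of MEK5 binding to MEKK3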
Numbers without * were called inactive; · = no result given; ! = not confirmed by another sample; [ ] = another dose, or the depositor's remark.

SMILES	MEKK3 PB1 HTS	MEKK2mut PB1 HTS	SKN-1 block	MEKK2wt PB1 HTS	CendR NRP1 mod	MEKK2wt confirm	MEKK2mut confirm	MEKK3-MEK5 inh
CNC(=O)C(=O)NCC1OCCN1S(=O)(=O)c1ccc2c(c1)OCCO2 (stereo not drawn)	·	·	2	·	0	·	·	·
Cc1ccc(-n2c(-c3ccco3)nc3c(cnn3-c3ccccc3C)c2=O)cc1	100	-4	-9	98	11	·	·	·
COc1cc(C=Cc2nnc3c4ccccc4cnn23)cc(OC)c1OC	·	·	-6	·	-1	·	·	·
CC(C)N(C(=O)c1nn(C)c2c1CSc1ccccc1-2)C1CCCCC1	104	1	16	100	10	·	·	·
CC(C)C[C@H](NC(=O)OC(C)(C)C)C(=O)N[C@@H](CO)[C@H](O)[C@@H]1C[C@@H]1C(=O)NC1CC1	102	3	4	113	7	·	·	·
C[n+]1c2n(c3ccccc31)N=C(c1ccc(-c3ccccc3)cc1)CS2	112	6	-13	159*	6	120	-22	89
CC1CC2=C(C(=O)O1)C(C)Nc1ccccc1N2 (stereo not drawn)	155*	1	5	105	-3	102	-1	100
O=c1cc(-c2ccc3c(c2)OCCO3)oc2ccc(Cl)cc12	137*	0	10	104	4	96	1	100
COc1cc(O)c(C(CC(=O)N2CCCC(C)C2)c2ccc3c(c2)OCO3)c(OC)c1 (stereo not drawn)	121	2	17	142*	15	104	1	98
COc1cccc(/C=N/NC(=O)CCc2c(C)n[nH]c2C)c1O	99	11	-5	97	0	·	·	·
CCOc1cc(C)c(Cl)cc1S(=O)(=O)NCc1ccc2c(c1)OCO2	81*[inhibitor]	-8	7	88	1	102	2	103
Cc1ccc(-n2c(O)c(C=NCc3ccccn3)c3ccccc3c2=O)cc1	129*	0	4	106	6	92	-9	94
CCOc1ccc(OCc2cccc(C(=O)Nc3ccc(CN4CCCCC4)cc3)c2)cc1	113	6	5	161*	-4	138	43	107
Cc1ccc(C2(c3ccccc3)NC(=O)N(CC(=O)NCc3ccccc3)C2=O)cc1C (stereo not drawn)	·	·	12	·	8	·	·	·
C=CCn1c(SCC(=O)N2CCN(c3ccccc3)CC2)nc2c([nH]c3ccccc32)c1=O	97	5	19	104	-4	·	·	·
Oc1cccc(/C=N\Nc2nncc(-c3ccccc3)n2)c1	94	-10	3	90	-3	·	·	·
O=C(CN(C(=O)c1csnn1)c1ccc(Cl)cc1)NCCc1ccccc1	101	5	7	101	8	·	·	·
CCCCCCCCCC[N+](C)(C)CC/C=C1/c2ccccc2Sc2ccc(Cl)cc21	108	147*	19	291*	12	321*	172*	115
O=C(Nc1ccccc1)C(c1ccccc1)C1CCCC1 (stereo not drawn)	148*	0	1	104	4	107	10	105
CN1C(=O)N(C)C2(c3ccccc3)N(C)C(=O)NC12c1ccccc1 (stereo not drawn)	35*[inhibitor]	-17	-13	50	6	101	6	101
O=c1c(/C=C(\O)c2ccccc2)nc2ccccc2n1-c1ccccc1	81*[inhibitor]	-19	-2	58*[inhibitor]	-41	66	-18	85
COc1ccc(CCC(=O)Nc2ccc(C)c([N+](=O)[O-])c2)cc1	161*	1	9	106	4	102	4	100
CCc1nc(N)nc(N)c1-c1ccc(N(C)Cc2ccccc2)c([N+](=O)[O-])c1	·	·	-11	·	-17	·	·	·
O=C(COC(=O)C1CCCCC1)Nc1ccc(N2CCCCC2)cc1	102	47*	11	150*	13	129	15	101
CCOC(=O)C1=CCN(S(=O)(=O)c2ccccc2C)C1c1cccc(Cl)c1 (stereo not drawn)	·	·	2	·	3	·	·	·
SMILES	MEKK3 PB1 HTS	MEKK2mut PB1 HTS	SKN-1 block	MEKK2wt PB1 HTS	CendR NRP1 mod	MEKK2wt confirm	MEKK2mut confirm	MEKK3-MEK5 inh
N/C(COc1cc(Cl)cc(Cl)c1)=N\O	135*	25	3	115	0	105	-2	107
Cn1c(=O)c2cc(NC(=O)Nc3ccccc3)ccc2n1Cc1ccccc1	·	·	7	·	-130	·	·	·
CC1=C(C(=O)OCCOc2ccccc2)C(c2coc3ccccc3c2=O)C2=C(CCCC2=O)N1 (stereo not drawn)	69*[inhibitor]	-2	-1	81	-8	103	-4	101
O=C(COc1ccc2c(-c3ccccc3)cc(=O)oc2c1)N1C[C@H]2C[C@@H](C1)c1cccc(=O)n1C2	·	·	1	·	-5	·	·	·
Cc1ccc(Cl)cc1N(CC(=O)NC(C)c1ccccc1)S(C)(=O)=O (stereo not drawn)	105	6	8	106	2	·	·	·
Cc1cc(NCCCN(C)C)n2nc(-c3cccs3)cc2n1	112	26*	-9	107	-1	107	-2	104
Cc1cc(C)c(NC(=O)c2cccc3c2C(=O)N(C2CCCCC2)C3)c(C)c1	98	-2	-5	87	2	·	·	·
CCOC(=O)/C(=C/C=C1\Sc2cc(C)c(C)cc2N1CC)C(C)=O	90	-22	23	42*[inhibitor]	128	87	-12	91
COCCNC(=S)NC1CC2CCCC(C1)N2Cc1cccs1 (stereo not drawn)	82*[inhibitor]	-10	1	86	10	99	-2	97
Cc1ccc(C23CC4CC(CC(NC(=O)NCCN(C)C)(C4)C2)C3)cc1	107	31*	2	156*	-7	21	-25	35*
Cc1ccc2c(c1)c1c(n2CC(O)CN2CCC(C)CC2)CCCC1 (stereo not drawn)	102	21	4	125	5	·	·	·
CC1CN(c2ccc([N+](=O)[O-])c(NCCOc3ccccc3)c2)CC(C)N1 (stereo not drawn)	109	18	9	170*	-2	140	22	107
CCc1cccc(CC)c1NC(=O)COC(=O)c1ccccc1-c1nc2ccccc2s1	48*[inhibitor]	-2	-2	72	-9	93	-6	102
COc1ccc(C(=O)NCCCCc2ccccc2)cc1	·	·	-12	·	8	·	·	·
O=C(/N=C1/c2ccccc2CN1c1ccccc1)Nc1ccccc1	138*	1	9	109	12	102	4	103
C[C@H]1NC(=O)[C@]2(C)[C@@H](c3ccccc3)[C@H]3COc4ccccc4[C@H]3N2C1=O	·	·	-3	·	-8	·	·	·
O=S1(=O)CCC(NC(=S)SCCOc2ccccc2)C1 (stereo not drawn)	98	-1	7	97	-2	·	·	·
Cc1ccccc1-c1cc(=O)c2ccccc2o1	·	·	4	·	-3	·	·	·
NC(N)=N/N=C/c1c(Cl)cccc1Cl	44*![inhibitor]	-13	14	51	-12	102	-4	100
CNc1ccc(/C=C\CCCO)cn1	·	·	-3	·	23	·	·	·
O=C(COc1ccc(F)cc1)c1c(O)cc(O)cc1O	132*	24	-4	115	1	104	2	101
